The results in this text go back to PubChem BioAssay (NCI).

About 79,000 compounds went through this panel and 15% of them were active in at least one assay; those are over-represented in the sample as a whole. Values without a mark were called inactive. Calls of active or inactive are those of the source. Cut-off read from the data, not from the text of the source: active = growth inhibition above about 70%; inactive = the rest.

The assay can be described thus: NCI Yeast Anticancer Drug Screen. Data for the CLN2oe strain (AID 163).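 Note: 0% = growth of vehicle-only control cultures.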 To be noted: S. cerevisiae CLN2oe strain, hits give high values. The procedure:
Growth inhibition of yeast strains with defined genetic alterations is measured as a screen for potential anti-cancer activity. Selected strains with alterations in DNA damage repair or cell cycle control were exposed to compounds and growth inhibition was measured relative to vehicle treated controls. The strain used in this assay is CLN2oe

As to `COC(=O)C1=C(C(=O)OC)C2(C)C=CC1O2` (stereo not given), the growth inhibition is -7% (at 1.2 µM); -5% (at 3.7 µM); -4% (at 11.0 µM); 15% (at 33.0 µM); 42% (at 100.0 µM).
In the same order, the values of `CC(=O)Nc1ccc2c(c1)C(=Nc1ccc(C(=O)O)cc1)c1ccccc1-2` are 1%, -11%, 3%, 14% and 47%.
Consider `COCCOC(=O)CCn1cc(F)c(=O)[nH]c1=O`, for which the growth inhibition (at 1.2 µM) is 0%; the growth inhibition (at 3.7 µM) was 4%; the growth inhibition (at 11.0 µM) was 6%; the growth inhibition (at 33.0 µM) was 15%; the growth inhibition (at 100.0 µM) was 19%.
Take `CC(=O)Nc1ccc(SC(C)=O)cc1`: the growth inhibition runs as follows: (at 1.2 µM) -5%; (at 3.7 µM) -17%; (at 11.0 µM) 12%; (at 33.0 µM) 47%; (at 100.0 µM) 85% (active).
Take `N#Cc1c(N)[nH]c2ccc(Sc3ccccc3)cc12`: the growth inhibition reads like this: (at 1.2 µM) -6%; (at 3.7 µM) -22%; (at 11.0 µM) 12%; (at 33.0 µM) 95% (active); (at 100.0 µM) 96% (active).
On to `Cc1cccc2c(C(O)CBr)cc(-c3ccc(Cl)cc3)nc12` (stereo not given), for which the growth inhibition is -2% (at 1.2 µM); -3% (at 3.7 µM); 98% (active) (at 11.0 µM); 96% (active) (at 33.0 µM); 51% (at 100.0 µM).
Taken in the same sequence, the figures for `CC(CC(C)(C)[N+](C)(C)C)[N+](C)(C)C` (stereo not given) were -11%, -1%, 1%, -6% and -7%.
Taken in the same sequence, the figures for `O=[N+]([O-])c1cccc2nc3ccccc3c(NCCCN3CCOCC3)c12` were -7%, 46%, 92% (active), 96% (active) and 99% (active).
